The values below come from PubChem BioAssay (NCATS).

Results filed as inconclusive are left out. A number with no mark means an inactive call. Calls of active or inactive are those of the source. Calls come from the whole dose curve; as a rule, active = well fitted curve in the direction sought with a large enough effect; inconclusive = small, poorly fitted or top-dose-only effect, or another doubt; inactive = no such curve, though single readings can be large; an effect the other way counts as inactive or inconclusive.

Assay [1] concerns the target Cellular tumor antigen p53 (Homo sapiens) (UniProt P04637). As to the kind of experiment: Primary qHTS for small molecule compounds that upregulate eGFP-tagged delta133p53alpha (in N-terminal) cells. (AID 2060322).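 For activation: series mostly up to about 56 µM; 0% = DMSO vehicle and 100% = reference activator.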 Note: nearly all actives have a fitted effect of over 75% in size. Note: potency is the fitted concentration of half-maximal effect. The settings on record: NCI-H358 eGFP-delta133p53alpha fluorescence, 24 h; activation: hits give high values. Put shortly:
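NCI-H358 cells pre-induced 24 h with 10 ng/ml doxycycline to express N-terminal eGFP-delta133p53alpha, then dosed 24 h at 37C without doxycycline; fixed, Hoechst-stained, GFP intensity by laser scanning cytometry, normalized to DMSO (0%) and 57.5 uM 5-azacytidine (100%).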

Assay [2] deals with Aldehyde dehydrogenase, mitochondrial (Homo sapiens) (UniProt P05091). Nature of the assay: qHTS for Inhibitors of the Aldehyde Dehydrogenase Family (ALDH2) Primary screen (AID 2061308).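 Note: plate controls were vehicle for no effect and reference inhibitor for full effect; nearly all actives have a fitted effect of over 55% in size.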
For assay [3], the target named is Retinaldehyde dehydrogenase 3 (Homo sapiens) (UniProt P47895). Nature of the assay: qHTS for Inhibitors of the Aldehyde Dehydrogenase Family (ALDH1A3) Primary screen (AID 2061315).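 Note: plate controls were DMSO vehicle for no effect and reference inhibitor for full effect.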

Sequence of Cellular tumor antigen p53 (Homo sapiens) (P04637 whole entry, looked up): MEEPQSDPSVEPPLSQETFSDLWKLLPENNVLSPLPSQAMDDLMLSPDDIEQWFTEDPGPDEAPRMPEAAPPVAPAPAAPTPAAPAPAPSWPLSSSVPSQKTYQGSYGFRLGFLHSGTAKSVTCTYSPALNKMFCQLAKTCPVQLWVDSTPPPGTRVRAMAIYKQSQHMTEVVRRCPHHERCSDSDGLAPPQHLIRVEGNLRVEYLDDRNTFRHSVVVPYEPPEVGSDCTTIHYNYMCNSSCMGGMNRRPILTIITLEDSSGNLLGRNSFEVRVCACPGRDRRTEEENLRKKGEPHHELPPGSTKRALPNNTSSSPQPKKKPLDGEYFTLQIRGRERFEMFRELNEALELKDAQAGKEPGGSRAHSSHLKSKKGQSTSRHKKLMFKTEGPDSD

Regarding `CC1=CC(=O)C2C(C)(C)CC(O)CC2(C)C1CO` (stereo unspecified), in assay [1], the activation was -17.6%. Also, the Potency entry in assay [2] and in assay [3] was “inactive” throughout.
Regarding `CC1(C)OC(=O)C(OCC2CC2)=C1c1ccc(S(C)(=O)=O)cc1`, in assay [1], the activation is -2.33%. Further, the Potency result in assay [2] and in assay [3] was “inactive” each time.
For `CC1CCC2(NC1)OC1CC3C4CC=C5CC(O[C@@H]6O[C@H](CO)[C@@H](O[C@@H]7O[C@@H](C)[C@H](O)[C@@H](O)[C@H]7O)[C@H](O)[C@H]6O[C@@H]6O[C@@H](C)[C@H](O)[C@@H](O)[C@H]6O)CCC5(C)C4CCC3(C)C1C2C` (stereo partly specified), the activation in assay [1] is 16.8%. Besides, the Potency entry in assay [2] and in assay [3] was “inactive” in each case.
On to `COC1C(OC(=O)/C=C/C=C/C=C/C=C/C(=O)O)CCC2(CO2)C1C1(C)OC1CC=C(C)C` (stereo unspecified), for which, in assay [1], the activation was 10.7%. The Potency entry in assay [2] and in assay [3] was “inactive” each time.
With `CC1=C2C3OC(=O)C(C)C3(O)CCC2(C)CCC1=O` (stereo unspecified), the activation in assay [1] was -20.5%. Also, the Potency entry in assay [2] and in assay [3] was “inactive” in each case.
Turning to `CC1=CC[C@@]2(C)CC[C@@](O)(C(C)C)[C@@H]2[C@@H](O)C1`, in assay [1], the activation is 11.5%. The Potency result in assay [2] and in assay [3] was “inactive” in each case.
Regarding `C=C(C)[C@@H]1CC[C@](C)(O)[C@@H](OC(=O)c2ccccc2)C1`, the activation in assay [1] was -15.2%. Further, the Potency entry in assay [2] and in assay [3] was “inactive” in each case.
Take `C=C1C(OC2OC(CO)C(O)C(O)C2O)CC2C(C)(C)C(O)CCC2(C)C1CC/C(C)=C\COC(=O)CC(=O)O` (stereo unspecified): the activation in assay [1] is 0.763%. Also, the Potency result in assay [2] and in assay [3] was “inactive” throughout.
As for `CC1=C(C)C(=O)OC(C(C)(O)C2CCC3C4CC=C5CC(OC6OC(COC7OC(CO)C(O)C(O)C7O)C(O)C(O)C6O)CC(O)C5(C)C4CCC32C)C1` (stereo unspecified), the activation in assay [1] is -6.87%. For the same compound, the Potency entry in assay [2] and in assay [3] was “inactive” in each case.
With `COC(=O)C1=CO[C@@H](O[C@@H]2O[C@H](CO)[C@@H](O)[C@H](O)[C@H]2O)/C(=C\CO)[C@@H]1CC(=O)OCCc1ccc(O)cc1`, the activation in assay [1] was -20.6%. The Potency result in assay [2] and in assay [3] was “inactive” throughout.
Turning to `N#Cc1c[nH]c2c(C(=O)N3CCN(CCc4ccc(F)cc4)CC3)cccc12`, the activation in assay [1] is -18.8%. The Potency result in assay [2] and in assay [3] was “inactive” throughout.
With `OC[C@@]1(O)CO[C@H](OC[C@H]2O[C@@H](OC(CCCCc3ccc(O)cc3)CCc3ccc(O)cc3)[C@H](O[C@H]3OC[C@](O)(CO)[C@H]3O)[C@@H](O)[C@@H]2O)[C@@H]1O` (stereo partly specified), in assay [1], the activation is -2.29%. For the same compound, the Potency entry in assay [2] and in assay [3] was “inactive” in each case.
`CC1=C2C[C@@]3(C)[C@@H](CCC[C@@H]3C)C[C@@]2(O)OC1=O`: the activation in assay [1] was -4.46%. Moreover, the Potency entry in assay [2] and in assay [3] was “inactive” in each case.
In the case of `C=C1C(OC(C)=O)CCC2(C)CC3(OC)OC(=O)C(C)=C3CC12` (stereo unspecified), the activation in assay [1] is 17.9%. For the same compound, the Potency entry in assay [2] and in assay [3] was “inactive” each time.
In the case of `COC(=O)C1=CO[C@@H](O[C@@H]2O[C@H](CO)[C@@H](O)[C@H](O)[C@H]2O)[C@H]2[C@@H]1C=C[C@]21C=C([C@H](C)OC(=O)/C=C/c2ccc(O)cc2)C(=O)O1`, the Potency in assay [1] is 2510 nM (active). In addition, the Potency entry in assay [2] and in assay [3] was “inactive” throughout.
Consider `C=CC(C)(CCC=C(C)C)O[C@@H]1O[C@H](CO)[C@@H](O)[C@H](O)[C@H]1O` (stereo partly specified), for which the activation in assay [1] was 3.57%. The Potency result in assay [2] and in assay [3] was “inactive” in each case.
As for `CC(=O)NC(C(=O)O[C@H]1CCC(C)(C)[C@@H]2CC=C3C(=O)OCC3(O)[C@@]12C)C(C)C` (stereo partly specified), in assay [1], the activation was 20.6%. Moreover, the Potency entry in assay [2] and in assay [3] was “inactive” throughout.
As for `COc1c2c(c(C)c3c1C(=O)OC3)OC1(C)CC(O)C34OC(OC)(OC3(C)C)C(O)CC4(C)C1C2` (stereo unspecified), in assay [1], the activation was -2.29%. In addition, the Potency result in assay [2] and in assay [3] was “inactive” in each case.
As to `C[C@@H]1C(=O)O[C@H]2[C@H]1CC[C@@]1(C)C(=O)C=C[C@](C)(O)[C@H]21`, the activation in assay [1] is 1.79%. Also, the Potency result in assay [2] and in assay [3] was “inactive” in each case.
For the compound `C/C(=N\O)c1ccc(OCC(=O)N2CCCCC2)cc1`, the activation in assay [1] is 3.35%. The Potency entry in assay [2] and in assay [3] was “inactive” throughout.
As to `N#Cc1ccc2ncnc(NCCc3ccccc3)c2c1`, in assay [1], the activation was -3.57%. The Potency result in assay [2] and in assay [3] was “inactive” in each case.
Consider `OCC1=C[C@@H](O)[C@@H]2C=CO[C@@H](O[C@@H]3O[C@H](CO)[C@@H](O)[C@H](O)[C@H]3O)[C@H]12`, for which the activation in assay [1] was -32.8%. Further, the Potency entry in assay [2] and in assay [3] was “inactive” throughout.
As for `O=C1Nc2ccc(O)cc2O[C@H]1O[C@@H]1O[C@H](CO)[C@@H](O)[C@H](O)[C@H]1O`, in assay [1], the activation was -16.8%. Further, the Potency result in assay [2] and in assay [3] was “inactive” throughout.
With `CC(C)(C)NCCCNC(=O)c1cccc(Br)c1`, in assay [1], the activation is -8.59%. The Potency entry in assay [2] and in assay [3] was “inactive” each time.
As to `CCC(C)/C=C(C)/C=C/C1=CC2=C(Cl)C(=O)C(C)(OC(C)=O)C(=O)C2=CN1CCCC(=O)O` (stereo unspecified), the activation in assay [1] was 0.763%. The Potency entry in assay [2] and in assay [3] was “inactive” throughout.
For the compound `O=C1C[C@@]2(C(=O)N1)C(=O)N(Cc1ccc(Br)cc1F)C(=O)c1cccn12`, the activation in assay [1] is -11.7%. Moreover, the Potency entry in assay [2] and in assay [3] was “inactive” throughout.
For the compound `COc1c2c(nc3occc13)C(CC=C(C)C)(OC)C(O)CC2` (stereo unspecified), the activation in assay [1] is 5.34%. The Potency result in assay [2] and in assay [3] was “inactive” each time.
